Measured values reported in PubChem BioAssay (NCATS).
Records with an inconclusive call do not appear. Calls of active or inactive are those of the source. The call rests on the fitted dose curve; in most records, active means well fitted inhibition curve with a large enough effect; inconclusive means small, poorly fitted or top-dose-only effect; inactive means flat fitted curve, though single readings scatter.

tested on: astro; assay: Drug repurposing screens with cells derived from glioblastoma tumor samples (AID 1345199); conditions: viability, ATP luminescence, 48 h; series mostly up to 45.9 µM; activity, negative = cell killing: at the top concentration; further: nearly all actives have a fitted effect of over 40% in size
Description: CD133+ cells were isolated from GBM patient biopsies and cultured as neurospheres. Neurospheres from four patients were used to screen the NCATS pharmaceutical collection (NPC) library of approved drugs and bioactive compounds. […] The neurospheres were incubated with drugs for 48 hours in 1536-well format, then assayed with an ATP content cell viability assay. […] These hits were cherry picked to confirm activity in the four original GBM lines screened plus three other slower growing GMB lines (unable to yield enough cells for a full primary screen). Variable activities of the confirmed primary hits in the different GBM patient lines were observed. The patient line 206 responded to the greatest number of compounds and line 923 responded to the least amount of active compounds.
On the % scale 0 is the no-effect control and ±100 the full control effect; potency means the concentration at half of the fitted maximal effect.

Compound	activity, negative = cell killing	Potency
O=C1OC2(c3ccccc31)c1cc(Br)c(O)c(Br)c1Oc1c2cc(Br)c(O)c1Br	-14.6% (inactive)	–
CCN1/C(=C/C=C/c2sc3ccccc3[n+]2CC)Sc2ccccc21	–	11.2 µM (active)
N=C(N)N1CCc2ccccc2C1	-14.5% (inactive)	–
Cc1ccc(S(=O)(=O)NC(=O)NC2CCCC2)cc1	-13.5% (inactive)	–
O=[N+]([O-])c1ccc(/C=N\O)o1	-18.1% (inactive)	–
O=C(NC1CCN(CCc2c[nH]c3ccccc23)CC1)c1ccccc1	-20.6% (inactive)	–
CN(C)CCC[C@@]1(c2ccc(F)cc2)OCc2cc(C#N)ccc21	-7.59% (inactive)	–
CCCCCCCCCCCCCCCCO	-15.7% (inactive)	–
Cc1c(-c2ccccc2)oc2c(C(=O)OCCN3CCCCC3)cccc2c1=O	-8.24% [at 21.2 µM] (inactive)	–
NC(=S)N/N=C/c1cccnc1	-15.4% (inactive)	–
COc1ccc(-c2cc(C(F)F)nn2-c2ccc(S(N)(=O)=O)cc2)cc1F	-11.3% (inactive)	–
CCN(CC)CCOc1ccccc1C(=O)CCc1ccccc1	-19.6% (inactive)	–
O=C(Nc1ncc([N+](=O)[O-])s1)c1cccs1	–	15.8 µM (active)
CCCCCCCCCCC[C@@H](C[C@@H]1OC(=O)[C@H]1CCCCCC)OC(=O)[C@H](CC(C)C)NC=O	–	22.4 µM (active)
OC(C#CCN1CCCC1)(c1ccccc1)c1ccccc1	-20.4% (inactive)	–
CCCCC(CC)COC(=O)c1ccc(N(C)C)cc1 (stereo not given)	-11.8% (inactive)	–
Cc1cccc(C)c1NC(=O)c1ccccc1C(=O)O	-17.9% (inactive)	–
N#CCC(=O)NN	-11.2% (inactive)	–
OCCOCCN1CCN(C2=Nc3ccccc3Sc3ccccc32)CC1	-17.4% (inactive)	–
O=[N+]([O-])c1cccc(S(=O)(=O)NCCNS(=O)(=O)c2cccc([N+](=O)[O-])c2)c1	-16.8% (inactive)	–

Compound	activity, negative = cell killing	Potency
CN1CCN(c2cc3c(cc2F)c(=O)c(C(=O)O)cn3-c2ccc(F)cc2)CC1	-12.4% (inactive)	–
CCO[C@@H]1O[C@H](C(COCc2ccccc2)OCc2ccccc2)[C@H](OCc2ccccc2)[C@H]1O (stereo not given in full)	-29.3% [at 21.2 µM] (inactive)	–
CCOc1ccc(NC(C)=O)cc1	-12.3% (inactive)	–
CCCCN1C[C@H](O)[C@@H](O)[C@H](O)[C@H]1CO	-12.7% (inactive)	–
Cc1ccc(O)c([C@H](CCN(C(C)C)C(C)C)c2ccccc2)c1	-24.3% (inactive)	–
COc1ccc(S(=O)(=O)N2c3ccc(Cl)cc3[C@@](O)(c3ccccc3Cl)[C@H]2C(=O)N2CCC[C@@H]2C(N)=O)cc1OC	-11.4% (inactive)	–
Cc1cc(CC(=O)O)c(C)n1-c1ccc(Cl)cc1	-12.1% (inactive)	–
CCCCc1cc2ccccc2c(OCCN(C)C)n1	-25.6% [at 21.2 µM] (inactive)	–
C[C@@H](O)[C@H]1C(=O)N2C(C(=O)O)=C([C@H]3CCCO3)S[C@H]12	-8.55% (inactive)	–
CCNC(=O)/C=C/c1cccc(Br)c1	-3.15% (inactive)	–
CO[C@]12C[C@@H](COC(=O)c3cncc(Br)c3)CN(C)[C@@H]1Cc1cn(C)c3cccc2c13	-23.2% (inactive)	–
NC1CCN(c2nc3c(cc2F)c(=O)c(C(=O)O)cn3-c2ccc(F)cc2F)C1 (stereo not given)	-9.02% (inactive)	–
Oc1c(Cl)cc(Cl)c(Cl)c1Cc1c(O)c(Cl)cc(Cl)c1Cl	–	4.47 µM (active)
CCOC(=O)[C@H](CCc1ccccc1)N[C@@H](C)C(=O)N1[C@H](C(=O)O)C[C@H]2CCCC[C@@H]21	–	inactive
COc1cc(N)c(Cl)cc1C(=O)NC1CCN(Cc2ccccc2)CC1	-14.3% [at 21.2 µM] (inactive)	–
CCC1NC(=O)c2cc(S(N)(=O)=O)c(Cl)cc2N1 (stereo not given)	-10.4% [at 21.2 µM] (inactive)	–
O=C(N/N=C/c1ccc([N+](=O)[O-])o1)c1ccc(O)cc1	-21.5% [at 21.2 µM] (inactive)	–
C=C[C@H]1CN2CC[C@H]1C[C@@H]2[C@@H](O)c1ccnc2ccc(OC)cc12	-20% (inactive)	–
CCCCCCCCCCCCCC(=O)OC(C)C	-1.9% (inactive)	–
COC(=O)C(c1ccccc1Cl)N1CCc2sccc2C1 (stereo not given)	-7.78% (inactive)	–
